# Laboratory results from PubChem BioAssay (NCI).
# Compounds without any hit were thinned out: in the full panel of roughly 83,000, 20% have a hit.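 96-well plates, one dose, 48 hours. Percent growth reported; active if below 10.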 Values without a mark were called inactive. Calls of active or inactive are those of the source.
# Test system: MOLT-4 leukemia
# Assay: NCI-60 one-dose screen, 48 h (100 = growth as untreated, 0 = no growth, -100 = all killed)
# Settings: 10 µM unless noted
# Description: Growth inhibition of the MOLT-4 human tumor cell line is measured as a screen for anti-cancer activity. Cells are grown in 96 well plates and exposed to the test compound for 48 hours. Compounds are tested at a single concentration, which is 10^-5 M for most compounds. The reported endpoint is percent growth (GI% or GIPRCNT), where numbers from 0 - 100% represent growth inhibition, and numbers from -100% - 0 represent cell death. For example, a value of 40 represents 60% growth inhibition. A value of 0 means no net growth occurred over the course of the experiment. A value of -40 indicates 40% of cells at the beginning of the experiment died by the end of the experiment. A value of -100 means all cells are dead at the end of the experiment.
# NCI-60 Human Tumor Cell Lines Screen was performed using the standard one-dose NCI protocol, which is described in more detail at https://dtp.cancer.gov/discovery_development/nci-60/default.htm.
# Compounds with GIPRCNT values below 10 were considered active. Activity score was based on GIPRCNT using the following formula: […]
# Score is 0 for GIPRCNT values of 100 or above, 50 for GIPRCNT values of 0, and 100 for GIPRCNT values of -100.
row,Compound,growth
1,O=C1c2ccccc2C(=O)c2cc(Cn3c[n+](Cc4ccc5ccccc5c4)c4ccccc43)ccc21,28.1%
2,COC(=O)[C@H](C)NC(=O)[C@@H]1CCCN1C(=O)CNC(=O)[C@H](C)N,102%
3,COC(=O)CCc1c(/C=C2\N=C(c3ccc[nH]3)C=C2OC)[nH]c(C)c1C(=O)OCc1ccccc1,16.9%
4,O=[N+]([O-])c1ccc(Oc2cccc3c(Oc4ccc([N+](=O)[O-])cc4[N+](=O)[O-])cccc23)c([N+](=O)[O-])c1,102%
5,O=C(OCC(O)C(=O)NC12CC3CC(CC(C3)C1)C2)c1cccc(Br)c1 (stereo not given),87%
6,CCOC(=O)C#Cc1c(CC(=O)OCC)nnn1[C@H]1O[C@@H](CO)[C@@H]2OC(C)(C)O[C@@H]21,50.1%
7,COc1cccc(/C=C2\CCc3ccccc3C2=O)c1,71.6%
8,COC(=O)c1c(C)nc(C)c2c1C(=O)C(Br)=C(NCCCCO)C2=O,79.5%
9,Cc1cc(C(=O)Nc2cc(Nc3ncccc3-c3ncnc4nc[nH]c34)ccc2F)cc(C(C)(C)C#N)c1,53.2%
10,O=C1N/C(=N/N=C(c2ccccc2)c2ccccc2)S/C1=C\c1ccc(Br)cc1,106%
11,O=C(c1ccccc1)[C@@H](c1ccccc1)[C@]1(O)C(=O)Nc2ccccc21,102%
12,COc1cc(/C=N/NC(=O)c2ccc3nc(-c4ccc(Cl)cc4)[nH]c3c2)cc(OC)c1OC,41.6%
13,O=C(Nc1ncc(Cc2cc(C(F)(F)F)ccc2Cl)s1)C(=S)N1CCOCC1,93%
14,C#CCOc1cccc(Nc2ncnc3c(NC(=O)CCl)cccc23)c1,-12.7% (active)
15,O=C(O)COc1ccc(F)cc1,101%
16,CCC(C)C(N)C(=O)NC(CC(C)C)C(=O)N1CCCC1C(=O)NC(Cc1c[nH]c2ccccc12)C(=O)NC(CCCCN)C(=O)NC(Cc1c[nH]c2ccccc12)C(=O)N1CCCC1C(=O)NC(Cc1c[nH]c2ccccc12)C(=O)NC(Cc1c[nH]c2ccccc12)C(=O)N1CCCC1C(=O)NC(Cc1c[nH]c2ccccc12)C(=O)NC(CCCNC(=N)N)C(=O)NC(CCCNC(=N)N)C(N)=O (stereo not given),-28.2% (active)
17,O=C(c1ccc(F)cc1)C1CCN(CCn2c(=O)[nH]c3ccccc3c2=O)CC1,95.5%
18,Cc1ccc(C(=O)Nc2ccc(CN3CCN(C)CC3)c(C(F)(F)F)c2)cc1C#Cc1cnc(N)c2ccccc12,-45.2% (active)
19,CCCCCCCC/C=C\CCCCCCCCOc1ccc(CC(=O)NCC[N+]2(C)CCCC2)cc1,68.4%
20,COc1nc2ccccc2cc1/C=C1/C=C(c2ccccc2)NC1=O,21.5%

row,Compound,growth
1,Cc1ccc(Nc2cc(N)nc(N)n2)cc1,91.3%
2,CC(=O)Oc1ccccc1C(=O)N(Cc1ccc2c(Cl)cc(Cl)c(O)c2n1)c1ccccc1,38.7%
3,COc1cccc(/C=C/C(=O)/C=C(/C=C/c2cccc(OC)c2OC)OB(F)F)c1OC,9.58% (active)
4,COc1ccc(C(=O)/C=C/c2ccc(C)cc2)cc1S(N)(=O)=O,15.9%
5,CC(C)C(=O)Nc1ncc(C(=O)NCCN(Cc2ccccc2)C(=O)c2ccc(S(=O)(=O)Nc3ccccc3)cc2)s1,75.1%
6,C/C=C(/C)C(=O)O[C@@H]1CC(C)(C)CC2C34OC(=O)[C@@]21CC[C@@]3(C)[C@]1(C)CCC2C(C)(C)C(=O)CC[C@]2(C)C1C[C@@H]4O (stereo not given in full),24.2%
7,COc1cc(NC(=O)c2cncnc2Nc2ccc3c(ccn3Cc3cccc(F)c3)c2)cc(OC)c1,19.8%
8,Cc1c(C(=O)C(SC(=S)N2CCOCC2)SC(=S)N2CCOCC2)nnn1-c1ccc([N+](=O)[O-])cc1,91.1%
9,COc1ccc(-c2cc(-c3ccc(N(C)C)cc3)nc(NC(=O)c3cccnc3)n2)cc1,98%
10,COc1ccc(C2CC(=O)Oc3c(OC)c4c(c(OC)c32)OCO4)cc1 (stereo not given),96.3%
11,COc1cc2c(cc1OC)CC[N+](CCC[N+](C)(C)C)=C2,91.6%
12,C=CCn1c(SCC(=O)Nc2ccc(C(=O)/C=C/c3ccc(Cl)cc3)cc2)nnc1-c1ccc(Cl)c(Cl)c1,45.5%
13,c1ccc(-c2nc(N3CCNCC3)c3oc(-c4ccccc4)nc3n2)cc1,-24.9% (active)
14,Cc1c(-c2cnc3ccc(Cl)cc3c2C(=O)O)nnn1-c1ccc(Cl)cc1,94.1%
15,Nc1n[nH]c2cccc(C#Cc3cccc(C(=O)Nc4ccc(Cl)c(C(F)(F)F)c4)c3)c12,31.2%
16,Cc1ccc2c(c1)CC(O)CC1C(=O)N(CCO)CC(=O)N21 (stereo not given),92.2%
17,Oc1ccc(C(c2ccc(O)cc2)c2ccc(Cl)cn2)cc1,98.3%
18,Cc1c(Cl)cccc1NC(=O)c1sc2nc3c(cc2c1N)CCCC3,21.6%
19,C=C(CNCCO)[C@@H]1CC[C@]2(CO)CC[C@]3(C)[C@H](CC[C@@H]4[C@@]5(C)CCC(NCCO)C(C)(C)[C@@H]5CC[C@]43C)[C@@H]12 (stereo not given in full),39.9%
20,CCOC(=O)CC1CSC(N/N=C/c2ccc(O)cc2)=N1 (stereo not given),107%
